Assays:
Test in all cases: log2 ratio of Biotin-Ahx-Ub-VS probe labelling (fragment/DMSO); higher = less target engagement (more negative = stronger competition), active = hit call of the paper (q ≤ 0.05, log2 ratio ≤ -1)
Details in all cases: compound concentration: 200 uM; treatment time: 3 h
[1] = biological target: T1, USP42 (UniProt Q9H9J4)
T1 sequence (whole entry): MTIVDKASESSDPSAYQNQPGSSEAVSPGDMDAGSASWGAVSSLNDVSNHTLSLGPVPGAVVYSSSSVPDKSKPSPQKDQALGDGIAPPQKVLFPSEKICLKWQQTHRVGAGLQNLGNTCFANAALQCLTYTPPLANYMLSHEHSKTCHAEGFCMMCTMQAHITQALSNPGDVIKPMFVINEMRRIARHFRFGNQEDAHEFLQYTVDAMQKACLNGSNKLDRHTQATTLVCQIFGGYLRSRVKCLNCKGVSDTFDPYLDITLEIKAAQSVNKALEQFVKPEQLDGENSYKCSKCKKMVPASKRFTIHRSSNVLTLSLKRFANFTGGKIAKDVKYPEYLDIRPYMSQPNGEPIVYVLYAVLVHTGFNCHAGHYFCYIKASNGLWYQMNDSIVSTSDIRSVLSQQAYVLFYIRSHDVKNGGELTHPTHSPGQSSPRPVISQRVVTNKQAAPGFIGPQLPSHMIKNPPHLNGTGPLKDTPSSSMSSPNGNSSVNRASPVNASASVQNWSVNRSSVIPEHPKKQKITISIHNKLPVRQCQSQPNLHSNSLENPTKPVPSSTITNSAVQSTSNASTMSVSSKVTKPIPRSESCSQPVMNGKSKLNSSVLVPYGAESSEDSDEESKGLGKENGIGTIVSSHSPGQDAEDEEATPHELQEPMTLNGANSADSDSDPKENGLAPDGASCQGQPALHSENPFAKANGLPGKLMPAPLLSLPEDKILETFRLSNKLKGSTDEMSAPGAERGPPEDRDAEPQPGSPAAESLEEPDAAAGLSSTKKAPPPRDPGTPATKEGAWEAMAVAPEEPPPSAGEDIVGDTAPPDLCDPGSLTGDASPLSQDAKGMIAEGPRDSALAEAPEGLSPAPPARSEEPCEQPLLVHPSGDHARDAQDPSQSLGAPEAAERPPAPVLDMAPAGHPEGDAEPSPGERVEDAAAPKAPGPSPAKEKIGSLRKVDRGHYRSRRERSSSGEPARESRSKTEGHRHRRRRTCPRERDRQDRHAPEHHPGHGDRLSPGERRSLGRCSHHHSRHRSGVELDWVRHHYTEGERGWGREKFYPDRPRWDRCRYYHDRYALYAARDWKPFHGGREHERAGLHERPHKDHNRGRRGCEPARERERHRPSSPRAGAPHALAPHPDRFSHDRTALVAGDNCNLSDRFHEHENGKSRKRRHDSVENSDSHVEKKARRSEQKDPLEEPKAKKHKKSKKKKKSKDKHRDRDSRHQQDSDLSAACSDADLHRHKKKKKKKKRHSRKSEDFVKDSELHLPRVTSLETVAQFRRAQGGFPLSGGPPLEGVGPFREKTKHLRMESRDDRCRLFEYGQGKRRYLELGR
How it was run: (§1)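 HEK293T lysate (495 µg per sample, in Tris/CHAPS/IGEPAL buffer with protease inhibitors) was treated in triplicate with fragment at 200 µM or with DMSO for 3 h. It was then treated with Biotin-Ahx-Ub-VS (0.5 µM final) for 1 h. Labelled DUBs were NeutrAvidin-enriched, digested with LysC and trypsin, and run by diaPASEF LC-MS/MS. Spectronaut label-free quantities were global-median-normalised. Values are average log2 ratios fragment/DMSO by unpaired t-test, using proteins with ≥2 unique peptides.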

[2] = biological target: USP46 (UniProt P62068)
How it was run: as §1

[3] = biological target: T2, USP47 (UniProt Q96K76)
T2 sequence (whole entry): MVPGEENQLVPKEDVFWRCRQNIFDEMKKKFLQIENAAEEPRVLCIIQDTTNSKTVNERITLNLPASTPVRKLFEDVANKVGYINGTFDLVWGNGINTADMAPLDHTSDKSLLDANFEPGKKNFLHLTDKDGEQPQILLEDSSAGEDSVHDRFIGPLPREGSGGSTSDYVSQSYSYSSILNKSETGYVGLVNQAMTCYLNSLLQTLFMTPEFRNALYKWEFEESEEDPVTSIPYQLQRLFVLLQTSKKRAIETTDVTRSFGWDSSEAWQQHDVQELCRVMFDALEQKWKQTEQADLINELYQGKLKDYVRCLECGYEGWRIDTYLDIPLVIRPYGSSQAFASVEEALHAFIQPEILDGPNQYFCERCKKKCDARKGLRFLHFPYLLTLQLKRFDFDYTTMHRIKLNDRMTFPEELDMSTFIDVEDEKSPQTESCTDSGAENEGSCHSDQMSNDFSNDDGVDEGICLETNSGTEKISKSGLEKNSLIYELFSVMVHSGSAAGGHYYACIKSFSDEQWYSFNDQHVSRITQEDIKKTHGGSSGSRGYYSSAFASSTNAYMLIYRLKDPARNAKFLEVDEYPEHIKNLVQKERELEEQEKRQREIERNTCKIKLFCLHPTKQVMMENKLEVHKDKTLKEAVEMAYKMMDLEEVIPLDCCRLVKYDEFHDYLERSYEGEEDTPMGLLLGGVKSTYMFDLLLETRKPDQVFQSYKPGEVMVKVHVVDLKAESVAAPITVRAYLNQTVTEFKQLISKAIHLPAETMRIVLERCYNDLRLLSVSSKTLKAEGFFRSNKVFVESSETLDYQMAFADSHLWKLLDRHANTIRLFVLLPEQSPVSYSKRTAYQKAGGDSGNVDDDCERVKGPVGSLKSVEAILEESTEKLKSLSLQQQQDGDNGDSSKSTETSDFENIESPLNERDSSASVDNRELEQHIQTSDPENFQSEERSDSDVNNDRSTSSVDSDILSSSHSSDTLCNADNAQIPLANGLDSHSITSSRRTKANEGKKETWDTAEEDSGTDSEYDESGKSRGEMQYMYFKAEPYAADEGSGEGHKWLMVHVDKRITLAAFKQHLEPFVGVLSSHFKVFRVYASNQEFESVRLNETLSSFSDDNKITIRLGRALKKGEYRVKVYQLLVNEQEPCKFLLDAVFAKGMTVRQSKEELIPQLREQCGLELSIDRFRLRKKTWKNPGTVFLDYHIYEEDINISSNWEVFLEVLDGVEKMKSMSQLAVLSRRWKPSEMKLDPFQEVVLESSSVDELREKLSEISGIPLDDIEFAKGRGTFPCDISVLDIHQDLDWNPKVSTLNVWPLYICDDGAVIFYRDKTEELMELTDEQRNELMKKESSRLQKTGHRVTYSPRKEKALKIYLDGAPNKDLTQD
How it was run: as §1

[4] = biological target: T3, USP48 (UniProt Q86UV5)
T3 sequence (whole entry): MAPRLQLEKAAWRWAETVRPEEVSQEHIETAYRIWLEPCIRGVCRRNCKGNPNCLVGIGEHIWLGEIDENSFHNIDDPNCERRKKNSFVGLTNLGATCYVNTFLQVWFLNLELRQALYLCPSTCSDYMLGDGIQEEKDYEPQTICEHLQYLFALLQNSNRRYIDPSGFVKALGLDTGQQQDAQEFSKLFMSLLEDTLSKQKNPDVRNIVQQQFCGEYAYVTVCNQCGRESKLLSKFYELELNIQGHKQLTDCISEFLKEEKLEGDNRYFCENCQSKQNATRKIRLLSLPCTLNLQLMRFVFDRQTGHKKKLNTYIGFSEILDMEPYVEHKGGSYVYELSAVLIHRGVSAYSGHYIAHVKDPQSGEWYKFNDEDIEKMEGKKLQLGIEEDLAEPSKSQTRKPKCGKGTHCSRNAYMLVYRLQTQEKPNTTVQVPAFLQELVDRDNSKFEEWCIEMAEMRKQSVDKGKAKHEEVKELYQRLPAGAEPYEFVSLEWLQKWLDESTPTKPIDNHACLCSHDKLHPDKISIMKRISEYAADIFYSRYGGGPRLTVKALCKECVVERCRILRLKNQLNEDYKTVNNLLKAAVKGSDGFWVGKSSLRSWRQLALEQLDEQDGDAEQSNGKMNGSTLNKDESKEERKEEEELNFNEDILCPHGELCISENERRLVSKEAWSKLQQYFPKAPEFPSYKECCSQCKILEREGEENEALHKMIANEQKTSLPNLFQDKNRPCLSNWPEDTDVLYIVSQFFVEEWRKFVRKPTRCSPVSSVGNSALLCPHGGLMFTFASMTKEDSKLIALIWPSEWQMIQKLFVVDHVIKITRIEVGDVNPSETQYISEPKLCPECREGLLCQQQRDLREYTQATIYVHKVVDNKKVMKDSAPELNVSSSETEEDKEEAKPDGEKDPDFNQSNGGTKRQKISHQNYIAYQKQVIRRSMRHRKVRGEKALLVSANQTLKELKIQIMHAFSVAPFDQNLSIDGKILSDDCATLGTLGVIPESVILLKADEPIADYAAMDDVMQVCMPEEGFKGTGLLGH
How it was run: as §1

[5] = biological target: T4, USP5 (UniProt P45974)
T4 sequence (whole entry): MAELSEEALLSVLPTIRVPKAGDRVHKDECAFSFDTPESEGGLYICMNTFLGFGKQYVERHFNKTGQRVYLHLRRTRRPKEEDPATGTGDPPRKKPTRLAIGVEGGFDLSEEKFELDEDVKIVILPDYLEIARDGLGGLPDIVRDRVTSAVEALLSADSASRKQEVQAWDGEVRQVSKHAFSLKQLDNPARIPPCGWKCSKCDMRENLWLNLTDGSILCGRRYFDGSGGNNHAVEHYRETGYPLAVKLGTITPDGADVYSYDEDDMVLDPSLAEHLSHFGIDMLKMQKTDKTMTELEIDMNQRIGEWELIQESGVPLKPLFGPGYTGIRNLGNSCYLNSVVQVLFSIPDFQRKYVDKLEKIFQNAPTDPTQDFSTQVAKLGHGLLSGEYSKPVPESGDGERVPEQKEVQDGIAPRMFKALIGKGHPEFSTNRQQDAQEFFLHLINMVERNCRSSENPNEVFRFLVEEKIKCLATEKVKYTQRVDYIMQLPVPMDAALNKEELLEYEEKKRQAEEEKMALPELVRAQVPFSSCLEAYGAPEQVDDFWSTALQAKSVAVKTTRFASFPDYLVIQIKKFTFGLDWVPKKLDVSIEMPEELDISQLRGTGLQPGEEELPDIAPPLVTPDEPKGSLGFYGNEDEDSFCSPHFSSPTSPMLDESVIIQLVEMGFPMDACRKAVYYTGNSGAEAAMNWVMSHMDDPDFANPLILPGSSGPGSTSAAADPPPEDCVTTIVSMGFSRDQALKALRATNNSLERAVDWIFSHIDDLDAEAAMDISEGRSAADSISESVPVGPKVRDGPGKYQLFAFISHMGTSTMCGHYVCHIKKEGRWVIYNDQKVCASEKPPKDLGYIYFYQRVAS
How it was run: as §1

[6] = biological target: USP54 (UniProt Q70EL1)
How it was run: as §1

[7] = biological target: USP7 (UniProt Q93009)
How it was run: as §1

[8] = biological target: T5, USP8 (UniProt P40818)
T5 sequence (whole entry): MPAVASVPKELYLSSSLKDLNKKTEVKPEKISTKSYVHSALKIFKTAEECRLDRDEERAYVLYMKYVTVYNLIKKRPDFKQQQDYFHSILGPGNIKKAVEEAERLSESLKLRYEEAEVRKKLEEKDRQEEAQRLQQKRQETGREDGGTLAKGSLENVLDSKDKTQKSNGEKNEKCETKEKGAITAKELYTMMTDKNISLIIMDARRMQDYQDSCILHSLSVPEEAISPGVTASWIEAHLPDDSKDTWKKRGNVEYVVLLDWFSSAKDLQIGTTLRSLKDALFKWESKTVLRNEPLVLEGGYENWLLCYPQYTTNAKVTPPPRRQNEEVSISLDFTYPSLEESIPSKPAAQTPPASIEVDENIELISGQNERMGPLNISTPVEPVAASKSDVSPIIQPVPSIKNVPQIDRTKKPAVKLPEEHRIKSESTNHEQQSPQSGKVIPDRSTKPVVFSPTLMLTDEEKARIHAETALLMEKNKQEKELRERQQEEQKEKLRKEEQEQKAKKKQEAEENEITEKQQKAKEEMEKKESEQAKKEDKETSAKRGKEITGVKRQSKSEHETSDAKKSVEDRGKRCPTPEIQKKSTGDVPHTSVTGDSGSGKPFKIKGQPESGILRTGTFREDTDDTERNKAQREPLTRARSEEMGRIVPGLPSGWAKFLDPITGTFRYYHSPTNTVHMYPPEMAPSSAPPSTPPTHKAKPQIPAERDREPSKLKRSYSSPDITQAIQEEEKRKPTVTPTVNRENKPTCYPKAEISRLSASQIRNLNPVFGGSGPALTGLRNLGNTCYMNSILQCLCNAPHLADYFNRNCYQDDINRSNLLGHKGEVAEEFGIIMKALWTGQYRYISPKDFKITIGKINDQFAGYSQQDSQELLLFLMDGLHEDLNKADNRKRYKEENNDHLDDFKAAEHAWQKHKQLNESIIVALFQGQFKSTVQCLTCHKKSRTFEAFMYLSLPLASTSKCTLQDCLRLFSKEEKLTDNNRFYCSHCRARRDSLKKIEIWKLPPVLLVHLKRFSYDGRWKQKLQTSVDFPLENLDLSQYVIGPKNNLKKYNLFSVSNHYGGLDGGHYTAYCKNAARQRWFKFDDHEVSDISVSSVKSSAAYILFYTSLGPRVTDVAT
How it was run: as §1

Measured: log2 ratio of Biotin-Ahx-Ub-VS probe labelling

USP54, sequence (Q70EL1 whole entry): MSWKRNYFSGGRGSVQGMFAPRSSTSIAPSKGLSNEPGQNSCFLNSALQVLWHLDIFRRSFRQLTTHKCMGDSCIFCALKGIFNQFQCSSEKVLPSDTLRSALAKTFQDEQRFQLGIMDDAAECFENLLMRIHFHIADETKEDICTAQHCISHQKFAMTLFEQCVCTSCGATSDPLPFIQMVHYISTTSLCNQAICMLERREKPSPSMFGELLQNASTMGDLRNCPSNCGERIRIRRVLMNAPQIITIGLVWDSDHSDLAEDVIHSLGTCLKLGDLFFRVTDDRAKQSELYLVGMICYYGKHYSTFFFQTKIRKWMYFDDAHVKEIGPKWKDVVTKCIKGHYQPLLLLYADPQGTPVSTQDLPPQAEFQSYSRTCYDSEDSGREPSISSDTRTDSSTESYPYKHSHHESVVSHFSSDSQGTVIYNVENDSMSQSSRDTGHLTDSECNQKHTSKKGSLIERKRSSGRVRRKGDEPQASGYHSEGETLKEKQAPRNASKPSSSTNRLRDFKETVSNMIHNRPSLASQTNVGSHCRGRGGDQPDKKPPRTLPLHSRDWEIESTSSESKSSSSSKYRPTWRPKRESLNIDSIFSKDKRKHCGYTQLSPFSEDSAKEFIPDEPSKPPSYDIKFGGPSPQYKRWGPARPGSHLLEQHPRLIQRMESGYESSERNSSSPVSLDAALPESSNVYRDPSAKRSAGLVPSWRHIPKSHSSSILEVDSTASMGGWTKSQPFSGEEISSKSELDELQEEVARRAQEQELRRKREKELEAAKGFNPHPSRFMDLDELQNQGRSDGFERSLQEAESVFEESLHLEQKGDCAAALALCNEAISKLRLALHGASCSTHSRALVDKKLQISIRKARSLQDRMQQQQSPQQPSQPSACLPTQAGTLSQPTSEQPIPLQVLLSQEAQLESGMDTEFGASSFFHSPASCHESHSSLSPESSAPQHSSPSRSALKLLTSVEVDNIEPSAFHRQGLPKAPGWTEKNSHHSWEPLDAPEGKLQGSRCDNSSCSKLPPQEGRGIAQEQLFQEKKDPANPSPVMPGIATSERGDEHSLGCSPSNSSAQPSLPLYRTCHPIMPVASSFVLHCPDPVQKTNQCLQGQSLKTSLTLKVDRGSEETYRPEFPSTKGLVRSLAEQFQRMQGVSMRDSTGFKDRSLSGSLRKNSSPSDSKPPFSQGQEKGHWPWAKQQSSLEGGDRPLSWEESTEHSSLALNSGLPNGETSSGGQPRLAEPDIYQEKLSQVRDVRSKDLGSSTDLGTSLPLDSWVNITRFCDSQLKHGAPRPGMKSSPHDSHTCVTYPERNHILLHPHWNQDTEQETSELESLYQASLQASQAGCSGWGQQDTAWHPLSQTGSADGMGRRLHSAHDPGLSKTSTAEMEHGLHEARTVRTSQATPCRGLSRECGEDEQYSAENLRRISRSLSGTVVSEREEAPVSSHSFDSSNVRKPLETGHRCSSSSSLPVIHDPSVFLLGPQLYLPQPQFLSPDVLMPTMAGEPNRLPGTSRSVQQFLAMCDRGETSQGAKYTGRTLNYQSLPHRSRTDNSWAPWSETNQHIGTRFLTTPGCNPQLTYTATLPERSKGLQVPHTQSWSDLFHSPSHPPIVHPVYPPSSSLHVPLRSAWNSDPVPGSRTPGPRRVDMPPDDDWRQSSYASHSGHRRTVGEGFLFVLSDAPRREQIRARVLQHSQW
USP7, sequence (Q93009 whole entry, looked up): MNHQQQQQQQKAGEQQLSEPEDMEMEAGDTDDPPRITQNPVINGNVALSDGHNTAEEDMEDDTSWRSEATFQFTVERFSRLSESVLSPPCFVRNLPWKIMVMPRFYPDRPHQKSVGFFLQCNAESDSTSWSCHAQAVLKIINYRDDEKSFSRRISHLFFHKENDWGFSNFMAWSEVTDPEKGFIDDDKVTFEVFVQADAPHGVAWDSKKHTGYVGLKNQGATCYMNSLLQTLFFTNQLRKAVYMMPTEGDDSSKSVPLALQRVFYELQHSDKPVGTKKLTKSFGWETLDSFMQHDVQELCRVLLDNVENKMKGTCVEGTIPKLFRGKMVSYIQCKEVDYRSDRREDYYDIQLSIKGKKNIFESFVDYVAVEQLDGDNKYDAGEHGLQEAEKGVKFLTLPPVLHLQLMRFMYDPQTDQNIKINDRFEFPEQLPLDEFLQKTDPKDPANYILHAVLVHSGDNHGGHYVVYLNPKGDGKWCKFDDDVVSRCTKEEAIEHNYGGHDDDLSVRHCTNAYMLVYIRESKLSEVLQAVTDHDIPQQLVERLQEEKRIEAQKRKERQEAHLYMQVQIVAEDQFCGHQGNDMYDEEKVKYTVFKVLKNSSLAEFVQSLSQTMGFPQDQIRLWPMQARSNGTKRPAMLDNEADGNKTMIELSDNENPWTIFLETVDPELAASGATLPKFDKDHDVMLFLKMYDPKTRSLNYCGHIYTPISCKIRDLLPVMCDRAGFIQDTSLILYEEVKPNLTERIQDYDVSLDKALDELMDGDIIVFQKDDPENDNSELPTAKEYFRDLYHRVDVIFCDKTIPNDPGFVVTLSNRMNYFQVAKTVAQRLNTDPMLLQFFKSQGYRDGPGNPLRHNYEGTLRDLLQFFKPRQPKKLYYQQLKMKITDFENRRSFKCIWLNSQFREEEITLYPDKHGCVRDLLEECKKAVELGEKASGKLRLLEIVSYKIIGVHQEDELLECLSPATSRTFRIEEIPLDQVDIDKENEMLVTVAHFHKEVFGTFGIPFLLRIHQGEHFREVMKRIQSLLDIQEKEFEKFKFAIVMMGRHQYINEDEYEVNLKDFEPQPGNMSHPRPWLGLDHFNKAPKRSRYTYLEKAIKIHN
USP46, sequence (P62068 whole entry): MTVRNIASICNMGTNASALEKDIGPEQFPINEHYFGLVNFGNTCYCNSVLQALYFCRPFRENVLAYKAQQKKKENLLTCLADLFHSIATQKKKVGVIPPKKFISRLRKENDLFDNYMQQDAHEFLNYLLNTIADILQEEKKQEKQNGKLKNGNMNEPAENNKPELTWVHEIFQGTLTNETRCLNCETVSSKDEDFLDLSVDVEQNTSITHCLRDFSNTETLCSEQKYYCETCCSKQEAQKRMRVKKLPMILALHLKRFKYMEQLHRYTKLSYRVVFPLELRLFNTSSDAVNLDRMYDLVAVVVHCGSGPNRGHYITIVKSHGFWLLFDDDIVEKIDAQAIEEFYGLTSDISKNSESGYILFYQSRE

O=C(CCl)Nc1cc(Cl)ccc1C(=O)O
inactive: [1] -0.11 | [2] 0.0628 | [3] 0.0765 | [4] 0.232 | [5] 0.436 | [6] 0.0975 | [7] 0.19 | [8] -0.256
